Of roughly 7,900 targets only a part is listed; those with a hit were picked by preference. About 0.6% of all pairs of compound and target were hits.
The targets below were run with Cn1cc(-c2ccc3nnc(C(F)(F)c4ccc5ncccc5c4)n3n2)cn1 (assay: log2 fold change, soluble protein after heating vs DMSO (PISA); higher = thermal stabilisation; K562 cells, 10 uM, 30 min; active = over 0.2 and 3.5 SD of the protein, either way, in both replicates (recomputed)).
Outline: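 For each measurement, 10 μM compound was applied for 30 min to K562 cells at 2×10^6 cells/mL. Aliquots were heated for 3 min across 48°C-58°C, pooled, and extracted in PBS with 0.5% NP-40 at 4°C; the supernatant after 21,000xg for 90 min was soluble protein. This was quantified by TMTpro 16plex LC-MS/MS with channel sums equalised, and thermal stability was reported relative to control samples from duplicates, on a log2 fold-change scale.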
Chain of UniProt Q5T655 (Q5T655 whole entry, looked up): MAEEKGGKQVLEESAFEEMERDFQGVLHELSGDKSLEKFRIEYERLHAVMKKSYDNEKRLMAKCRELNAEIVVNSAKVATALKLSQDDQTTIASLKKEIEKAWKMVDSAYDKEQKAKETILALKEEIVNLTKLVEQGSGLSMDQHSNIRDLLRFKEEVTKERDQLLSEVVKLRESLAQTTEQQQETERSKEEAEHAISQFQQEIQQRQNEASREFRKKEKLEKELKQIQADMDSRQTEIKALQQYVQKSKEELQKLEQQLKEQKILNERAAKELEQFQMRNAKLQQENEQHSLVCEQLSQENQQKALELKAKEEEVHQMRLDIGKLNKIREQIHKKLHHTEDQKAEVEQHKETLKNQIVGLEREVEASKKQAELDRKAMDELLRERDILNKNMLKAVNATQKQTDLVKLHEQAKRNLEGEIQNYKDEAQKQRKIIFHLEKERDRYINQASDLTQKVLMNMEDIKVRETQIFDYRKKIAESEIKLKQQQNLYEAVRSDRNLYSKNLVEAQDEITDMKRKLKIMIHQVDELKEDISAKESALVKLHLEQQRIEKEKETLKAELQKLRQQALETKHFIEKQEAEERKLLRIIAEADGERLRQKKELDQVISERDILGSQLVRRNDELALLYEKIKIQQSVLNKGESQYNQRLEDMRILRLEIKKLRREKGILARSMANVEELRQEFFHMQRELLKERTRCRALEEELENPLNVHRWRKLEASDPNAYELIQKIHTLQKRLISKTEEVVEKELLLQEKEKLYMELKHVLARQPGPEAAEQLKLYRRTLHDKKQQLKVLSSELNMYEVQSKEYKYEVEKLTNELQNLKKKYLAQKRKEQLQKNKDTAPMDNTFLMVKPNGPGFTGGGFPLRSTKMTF
Chain of UniProt Q6UUV7 (Q6UUV7 whole entry, looked up): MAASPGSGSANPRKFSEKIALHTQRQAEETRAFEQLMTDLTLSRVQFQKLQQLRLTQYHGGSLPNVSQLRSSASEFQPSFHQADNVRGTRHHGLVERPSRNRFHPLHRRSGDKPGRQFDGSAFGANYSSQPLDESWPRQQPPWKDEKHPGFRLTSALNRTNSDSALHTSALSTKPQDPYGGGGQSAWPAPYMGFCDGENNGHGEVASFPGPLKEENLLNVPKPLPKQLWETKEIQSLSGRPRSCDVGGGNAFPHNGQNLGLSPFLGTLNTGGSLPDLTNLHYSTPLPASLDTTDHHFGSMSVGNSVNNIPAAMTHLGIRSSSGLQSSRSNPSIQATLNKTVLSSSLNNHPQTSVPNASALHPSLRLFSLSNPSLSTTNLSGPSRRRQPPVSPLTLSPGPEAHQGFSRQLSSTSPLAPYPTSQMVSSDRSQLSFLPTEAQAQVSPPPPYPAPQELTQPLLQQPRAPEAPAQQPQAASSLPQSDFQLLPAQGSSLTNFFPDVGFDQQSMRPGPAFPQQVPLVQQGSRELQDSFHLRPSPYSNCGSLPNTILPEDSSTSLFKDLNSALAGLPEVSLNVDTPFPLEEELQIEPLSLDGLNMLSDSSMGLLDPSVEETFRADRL
Chain of UniProt P30281 (P30281 whole entry, looked up): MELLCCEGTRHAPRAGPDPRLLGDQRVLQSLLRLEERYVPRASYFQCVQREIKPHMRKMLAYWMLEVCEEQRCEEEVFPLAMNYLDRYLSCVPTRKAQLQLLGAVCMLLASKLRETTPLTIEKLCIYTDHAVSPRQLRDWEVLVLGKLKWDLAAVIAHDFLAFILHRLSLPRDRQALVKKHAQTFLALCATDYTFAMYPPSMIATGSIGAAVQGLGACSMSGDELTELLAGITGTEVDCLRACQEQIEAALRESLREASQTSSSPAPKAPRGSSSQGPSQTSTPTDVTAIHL
Chain of UniProt Q92828 (Q92828 whole entry, looked up): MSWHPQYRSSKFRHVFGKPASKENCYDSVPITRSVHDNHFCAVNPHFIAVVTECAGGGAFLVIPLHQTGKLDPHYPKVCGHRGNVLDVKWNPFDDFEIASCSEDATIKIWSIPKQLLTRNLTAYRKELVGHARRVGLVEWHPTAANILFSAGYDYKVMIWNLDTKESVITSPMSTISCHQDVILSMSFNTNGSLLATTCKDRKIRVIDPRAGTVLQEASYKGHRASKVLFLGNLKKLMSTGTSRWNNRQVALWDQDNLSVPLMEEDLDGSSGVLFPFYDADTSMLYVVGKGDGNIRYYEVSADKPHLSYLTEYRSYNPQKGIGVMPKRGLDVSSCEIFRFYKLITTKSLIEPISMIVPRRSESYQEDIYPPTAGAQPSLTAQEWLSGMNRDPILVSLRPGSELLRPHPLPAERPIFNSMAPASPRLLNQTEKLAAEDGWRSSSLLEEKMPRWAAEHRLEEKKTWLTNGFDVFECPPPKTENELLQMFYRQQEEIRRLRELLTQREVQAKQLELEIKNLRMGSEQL
Chain of UniProt Q9UHN6 (Q9UHN6 whole entry, looked up): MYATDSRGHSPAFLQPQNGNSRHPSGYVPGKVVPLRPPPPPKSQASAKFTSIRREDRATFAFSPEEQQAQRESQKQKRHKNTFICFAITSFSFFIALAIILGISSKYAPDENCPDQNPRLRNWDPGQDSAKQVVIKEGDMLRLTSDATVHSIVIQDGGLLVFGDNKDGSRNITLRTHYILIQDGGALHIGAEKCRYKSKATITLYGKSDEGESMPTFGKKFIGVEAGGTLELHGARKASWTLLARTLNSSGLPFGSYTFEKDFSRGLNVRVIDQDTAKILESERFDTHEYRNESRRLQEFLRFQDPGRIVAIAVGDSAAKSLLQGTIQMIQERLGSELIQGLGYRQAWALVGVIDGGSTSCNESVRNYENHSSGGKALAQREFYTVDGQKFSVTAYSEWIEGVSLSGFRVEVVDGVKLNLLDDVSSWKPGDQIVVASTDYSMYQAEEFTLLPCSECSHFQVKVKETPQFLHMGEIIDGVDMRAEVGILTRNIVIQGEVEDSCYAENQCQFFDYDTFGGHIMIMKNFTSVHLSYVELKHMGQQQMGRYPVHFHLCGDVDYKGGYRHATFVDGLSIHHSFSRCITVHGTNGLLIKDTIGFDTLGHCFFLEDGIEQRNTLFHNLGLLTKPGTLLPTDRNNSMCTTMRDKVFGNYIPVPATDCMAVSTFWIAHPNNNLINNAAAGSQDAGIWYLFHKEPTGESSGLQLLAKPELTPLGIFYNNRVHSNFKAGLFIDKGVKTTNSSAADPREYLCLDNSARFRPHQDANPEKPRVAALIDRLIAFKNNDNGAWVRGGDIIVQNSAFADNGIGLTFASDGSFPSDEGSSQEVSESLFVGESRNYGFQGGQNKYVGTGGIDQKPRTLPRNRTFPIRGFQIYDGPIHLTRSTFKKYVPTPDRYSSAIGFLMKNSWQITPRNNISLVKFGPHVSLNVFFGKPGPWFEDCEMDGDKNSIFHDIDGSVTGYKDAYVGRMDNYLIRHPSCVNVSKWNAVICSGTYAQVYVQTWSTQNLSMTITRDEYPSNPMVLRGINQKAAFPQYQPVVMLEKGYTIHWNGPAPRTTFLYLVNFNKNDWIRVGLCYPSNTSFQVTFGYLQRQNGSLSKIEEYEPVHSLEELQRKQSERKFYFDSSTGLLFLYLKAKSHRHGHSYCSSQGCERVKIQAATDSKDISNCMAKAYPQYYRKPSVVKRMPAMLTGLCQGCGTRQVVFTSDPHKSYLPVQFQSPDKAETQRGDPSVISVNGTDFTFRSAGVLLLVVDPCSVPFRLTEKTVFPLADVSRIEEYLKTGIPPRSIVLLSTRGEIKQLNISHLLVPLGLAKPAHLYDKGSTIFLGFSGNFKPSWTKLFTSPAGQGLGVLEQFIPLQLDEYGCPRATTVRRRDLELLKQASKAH
Chain of UniProt Q9UBY8 (Q9UBY8 whole entry, looked up): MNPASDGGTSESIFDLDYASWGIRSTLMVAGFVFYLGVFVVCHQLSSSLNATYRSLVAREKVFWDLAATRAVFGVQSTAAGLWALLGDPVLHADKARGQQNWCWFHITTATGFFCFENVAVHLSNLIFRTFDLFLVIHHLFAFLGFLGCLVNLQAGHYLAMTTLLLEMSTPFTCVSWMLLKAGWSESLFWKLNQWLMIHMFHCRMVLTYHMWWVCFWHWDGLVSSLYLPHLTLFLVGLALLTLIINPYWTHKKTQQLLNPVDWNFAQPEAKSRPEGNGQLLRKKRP
Chain of UniProt Q13286 (Q13286 whole entry, looked up): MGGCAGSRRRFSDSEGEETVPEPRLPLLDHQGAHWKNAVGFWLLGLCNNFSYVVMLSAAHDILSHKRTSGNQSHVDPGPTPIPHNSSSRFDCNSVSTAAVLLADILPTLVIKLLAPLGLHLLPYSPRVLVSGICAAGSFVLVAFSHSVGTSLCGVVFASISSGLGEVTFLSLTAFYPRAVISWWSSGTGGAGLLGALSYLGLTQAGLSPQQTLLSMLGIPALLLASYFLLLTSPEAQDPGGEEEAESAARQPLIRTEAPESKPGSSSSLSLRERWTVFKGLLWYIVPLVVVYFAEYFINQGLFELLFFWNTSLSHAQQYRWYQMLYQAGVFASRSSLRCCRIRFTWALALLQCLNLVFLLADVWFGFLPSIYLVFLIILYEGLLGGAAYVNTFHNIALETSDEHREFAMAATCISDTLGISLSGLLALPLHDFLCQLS
Chain of UniProt Q9H257 (Q9H257 whole entry, looked up): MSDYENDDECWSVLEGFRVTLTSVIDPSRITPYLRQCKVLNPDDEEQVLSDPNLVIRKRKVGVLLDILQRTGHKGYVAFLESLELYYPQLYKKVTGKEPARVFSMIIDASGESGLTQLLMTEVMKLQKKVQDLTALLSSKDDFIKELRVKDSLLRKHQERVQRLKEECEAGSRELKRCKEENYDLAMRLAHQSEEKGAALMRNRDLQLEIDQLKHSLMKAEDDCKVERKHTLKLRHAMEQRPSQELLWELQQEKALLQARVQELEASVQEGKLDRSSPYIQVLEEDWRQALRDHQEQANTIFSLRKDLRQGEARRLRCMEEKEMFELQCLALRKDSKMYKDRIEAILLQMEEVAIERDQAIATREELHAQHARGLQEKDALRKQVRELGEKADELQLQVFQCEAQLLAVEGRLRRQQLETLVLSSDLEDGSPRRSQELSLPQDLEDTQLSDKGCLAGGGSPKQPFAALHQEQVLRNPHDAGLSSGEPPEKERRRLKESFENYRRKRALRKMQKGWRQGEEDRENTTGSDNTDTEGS
With CARD9 (UniProt Q9H257) the log2 fold change was 0.085 (inactive). In the case of CCNDBP1 (UniProt O95273), the log2 fold change is reported as -0.197 (inactive). For CORO2A (UniProt Q92828), the log2 fold change was -0.255 (inactive). With CLN3 (UniProt Q13286) the log2 fold change was 0.028 (inactive). For CLASP2 (UniProt O75122), the log2 fold change was -0.344 (inactive). With CCDC82 (UniProt Q8N4S0) the log2 fold change was -0.021 (inactive). For CEBPZOS (UniProt A8MTT3), the log2 fold change was 0.033 (inactive). In the case of CNRIP1 (UniProt Q96F85), the log2 fold change is reported as 0.038 (inactive). For CREB3L2 (UniProt Q70SY1), the log2 fold change was -0.024 (inactive). For CEMIP2 (UniProt Q9UHN6), the log2 fold change was 0.179 (inactive). In the case of CLN8 (UniProt Q9UBY8), the log2 fold change is reported as 0.266 (inactive). In the case of CCND3 (UniProt P30281), the log2 fold change is reported as 0.092 (inactive). For CCDC187, A0A1W2PQX5, the log2 fold change was -0.056 (inactive). CLCN5 isoform 2 (UniProt P51795) was tested, and the log2 fold change was -0.061 (inactive). For CNOT4 isoform 9 (UniProt O95628), the log2 fold change was 0.036 (inactive). For CFAP58 (UniProt Q5T655), the log2 fold change was -0.046 (inactive). CDK2AP2 (UniProt O75956) was tested, and the log2 fold change was -0.039 (inactive). In the case of CRTC3 (UniProt Q6UUV7), the log2 fold change is reported as -0.019 (inactive). In the case of CDC25B isoform 4 (UniProt P30305), the log2 fold change is reported as -0.03 (inactive). With CCNT2 (UniProt O60583) the log2 fold change was -0.219 (inactive).
